{"source": "PubChem BioAssay AID504692", "about": "(The Scripps Research Institute Molecular Screening Center, 2011)", "note": "Several values for one entry are separate records, joined by “and”; a condition that tells them apart may be missing. Identical values can stand only once. Out of some 340,000 compounds screened, about 2,000 (0.59%) were called active. The entries come from a sample that favours actives as a whole. A number with no mark means an inactive call. Cut-off read from the data, not from the text of the source: active = activation mostly above about 9.5% (no sharp cut-off); inactive = mostly below about 7.6%.", "data": [{"target": "5-hydroxytryptamine receptor 5A (Homo sapiens) (UniProt P47898)", "sequence (P47898 whole entry, looked up)": "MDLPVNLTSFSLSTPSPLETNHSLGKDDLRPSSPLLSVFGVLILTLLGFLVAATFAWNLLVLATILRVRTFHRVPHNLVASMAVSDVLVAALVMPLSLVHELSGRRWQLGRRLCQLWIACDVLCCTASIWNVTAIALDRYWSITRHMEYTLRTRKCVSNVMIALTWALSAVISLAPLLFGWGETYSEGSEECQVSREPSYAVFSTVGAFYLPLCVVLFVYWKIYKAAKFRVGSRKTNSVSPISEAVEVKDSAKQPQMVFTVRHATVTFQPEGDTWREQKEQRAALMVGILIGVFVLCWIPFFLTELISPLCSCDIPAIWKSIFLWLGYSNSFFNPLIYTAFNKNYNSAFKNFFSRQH", "assay": "HTR5A agonists in luminescence cell assay, primary screen, counter-screen for OPRM1-OPRD1 heterodimer agonist project, full-deck HTS (AID 504692);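 note: 0% = cells with vehicle only and 100% = reference agonist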", "conditions": "cell-based, at 9.3 µM, stronger effect = higher value", "values": [{"compound": "COC1C(O)C(C)OC(OC2CCC3(C=O)C(CCC4C3CCC3(C)C(C5=CC(=O)OC5)CCC43O)C2)C1O", "note": "(stereo not given)", "activation": "20% (active)"}, {"compound": "COc1ccc(S(=O)(=O)NCc2ccc(C(=O)N3CCC4(CC3)OCCO4)cc2)cc1", "activation": "3.27%"}, {"compound": "CCCCCCCCCCCCn1ccc(=N)cc1", "activation": "14.5% (active)"}, {"compound": "CC[N+](CC)(CC)CCCCCCCCCC[N+](CC)(CC)CC", "activation": "2.35%"}, {"compound": "CC(C)Oc1cccc(C(=O)C2CCCN(C3CCOCC3)C2)c1", "note": "(stereo not given)", "activation": "3.38%"}, {"compound": "Cc1ccc(-c2cc(C(=O)N3CCC4(CC3)OCCO4)no2)cc1", "activation": "1.14%"}, {"compound": "Cc1cc(C(=O)OCC(=O)Nc2c(F)cccc2F)c(C)n1C1CC1", "activation": "-0.58%"}, {"compound": "CCOC(=O)c1c(C)c(C(=O)N2CCC3(CC2)OCCO3)c(C)n1CC", "activation": "10.3% (active)"}, {"compound": "C[C@]12CC[C@H](O)C[C@H]1CC[C@@H]1C2CC[C@]2(C)[C@@H](C3=CC(=O)OC3)[C@@H](O)C[C@]12O", "note": "(stereo not given in full)", "activation": "16.5%"}, {"compound": "COC(=O)C(O)(c1ccc(NC(=O)c2ccco2)c(OC)c1)C(F)(F)F", "note": "(stereo not given)", "activation": "-2.39%"}, {"compound": "C/C=C/CC1(CC)C(=O)NC(=S)NC1=O", "activation": "0.5%"}, {"compound": "CN(C)C(=O)Oc1cc(=O)n2c3c(cccc13)CCC2", "activation": "2.56%"}, {"compound": "CCOP(=O)(OCC)C(O)c1ccc(OC)cc1OC", "note": "(stereo not given)", "activation": "-1.32%"}, {"compound": "Oc1ccc2c3c1OC1[C@H](O)CC[C@@]4(O)[C@@H](C2)N(CC2CC2)CC[C@]314", "note": "(stereo not given in full)", "activation": "2.68% and -1.51%"}, {"compound": "O=C(Cc1ccccc1)N1CCN(C2CCCCCC2)CC1", "activation": "1.91%"}]}]}
